High-throughput results: PubChem BioAssay, National Center for Advancing Translational Sciences (NCATS)
An excerpt weighted towards active compounds, which were near 2.4% of everything screened.
D2 antag = HTS Assay for Allosteric Antagonists of the Human D2 Dopamine Receptor: Primary Screen for Antagonists. HEK293 TREx D2 cells, calcium flux, dopamine EC80. D(2) dopamine receptor (Homo sapiens), P14416. inhibition, % at 10 µM. 2% of 340,000 active. AID 485344, 2010; in the data active = inhibition above about 30%; inactive = below that, where a call was filed; also: 0% is about no effect
Target sequence (P14416 whole entry, looked up): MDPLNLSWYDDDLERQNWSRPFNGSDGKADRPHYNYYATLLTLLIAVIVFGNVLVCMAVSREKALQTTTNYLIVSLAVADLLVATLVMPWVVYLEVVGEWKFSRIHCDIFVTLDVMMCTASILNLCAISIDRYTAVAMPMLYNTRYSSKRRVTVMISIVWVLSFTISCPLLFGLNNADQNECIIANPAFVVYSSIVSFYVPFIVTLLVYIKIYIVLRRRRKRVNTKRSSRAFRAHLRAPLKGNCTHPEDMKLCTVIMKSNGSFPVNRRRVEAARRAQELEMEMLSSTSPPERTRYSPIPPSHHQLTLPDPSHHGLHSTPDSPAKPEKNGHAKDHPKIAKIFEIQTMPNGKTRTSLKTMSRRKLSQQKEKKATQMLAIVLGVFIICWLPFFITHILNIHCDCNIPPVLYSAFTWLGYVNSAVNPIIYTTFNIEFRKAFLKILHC
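Compounds are added to dye-loaded, induced HEK293 T-REx cells coupled to calcium release via D2; after a 3 min kinetic read an EC80 dopamine stimulus is given and fluorescence is recorded for 3 more min.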
D2 PAM-1 = HTS Assay for Positive Allosteric Modulators of the Human D2 Dopamine Receptor: Primary Screen for Potentiators; HEK293 T-REx D2, calcium flux, EC20 dopamine potentiation; potentiation, % at 10 µM; D(2) dopamine receptor (Homo sapiens), P14416; 0.34% of 340,000 active;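 active = potentiation over 3 SD above the plate norm, cut at about 30% in these data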; also: 0% is about no effect
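Potentiation of an EC20 dopamine calcium response measured kinetically over 180 s, after a preceding 180 s compound-only read flagging agonists. Cells: inducible Hek293 Trex D2 line, 4000/well, cultured overnight at 30 C before dye loading.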
D2 ag-1 = Beta-Arrestin HTS for Positive Allosteric Modulators of the Human D2 Dopamine Receptor: Agonists; activation, % (test concentration not listed); D(2) dopamine receptor (Homo sapiens), P14416; DiscoveRx PathHunter D2 beta-arrestin, luminescence, 90 min; 100% = 57 uM dopamine signal; 0.084% of 360,000 active; in the data active = activation above about 40%; inconclusive = between about 15% and that limit
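DiscoveRx PathHunter D2 beta-arrestin cells (2,100/well) attached overnight, then compound-stimulated 90 min at 37 C in HBSS/10 mM HEPES/0.1% Tween-20 buffer; beta-galactosidase complementation read by luminescence after 1 h at ambient temperature. Dopamine 57 uM final (EC100) as control.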
D2 PAM-2 = Beta-Arrestin HTS for Positive Allosteric Modulators of the Human D2 Dopamine Receptor: Potentiators; D(2) dopamine receptor (Homo sapiens), P14416; DiscoveRx D2 beta-arrestin cells, luminescence, 90 min; 100% = 57 uM dopamine signal; potentiation, % (concentration not given with the values); 0.23% of 360,000 active; AID 624464, 2012; in the data active = potentiation above about 50%; inconclusive = mostly about 30% to 49%
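PathHunter D2 cells, attached overnight at 37 deg C, received compound in DMSO plus dopamine at EC20 (50 nM final) for 90 min at 37 deg C. Beta-arrestin recruitment was read as luminescence after 1 h with detection reagent at ambient temperature.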
D2 ag-2 = HTS Assay for Allosteric Agonists of the Human D2 Dopamine Receptor: Primary Screen for Agonists | D(2) dopamine receptor (Homo sapiens), P14416 | HEK293 T-REx D2 cells, calcium flux agonist mode | activation, % at 2 µM | 0.53% of 340,000 active;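 active = activation over 3 SD above normal in the single-dose calcium agonist read, cut at about 30% in these data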; also: 0% is about no effect
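Agonism is scored from calcium flux in a force-coupled, inducible HEK293 cell line expressing D2, read kinetically for 180 s after compound addition against dopamine controls.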
* marks the source's active call; other numbers are inactive results; u = inconclusive; x = no result given.

SMILES	D2 antag	D2 PAM-1	D2 ag-1	D2 PAM-2	D2 ag-2
COc1ccc(C2(c3ccc(OC)cc3)NC(=O)N(CC(=O)NCC(C)c3ccccc3)C2=O)cc1 (configuration not stated)	68*	-4	-2	3	5
COc1ccc(OC)c(CNC(=O)c2cc3ccc4cccnc4c3[nH]2)c1	x	6	x	x	1
CCC(C)NC(=O)c1ccc(NC(=O)C2=C(C)OCCS2)cc1 (configuration not stated)	44*	-6	-4	-5	0
Cc1ccccc1/C(N)=N/OC(=O)c1cccs1	x	x	u	139*	x
CCOc1ccccc1NS(=O)(=O)c1ccc2c(c1)CC(C)N2C(=O)C1CC1 (configuration not stated)	x	4	x	x	-2
CCc1ccc(NC(=O)N2CCOc3ccc(Cl)cc32)cc1	x	6	x	x	0
O=C(COC(=O)c1cc[n+]([O-])cc1)Nc1ccc(Br)cc1	-24	-2	2	-2	-1
C[C@@H]1CCCCCCCCC(=O)OCCN(C(=O)OC(C)(C)C)[C@H](C)CCCCCCCCC(=O)OCCN1C(=O)OC(C)(C)C	x	x	-2	-10	x
CCOC(=O)C(NC(=O)c1ccccc1Cl)(Nc1ccc(C)c(C)c1)C(F)(F)F (configuration not stated)	-1	13	2	-9	-1
COc1cccc(C(=O)C2CCCN(C/C=C/c3ccccc3OC)C2)c1 (configuration not stated)	0	-22	1	-2	-1
CN(C(=O)c1ccc(Br)o1)C1CCS(=O)(=O)C1 (configuration not stated)	37*	9	1	-1	0
COC(=O)c1cccc(-c2ccc(/C=N/N3C(=O)C4C5C=CC(C6CC56)C4C3=O)o2)c1 (configuration not stated)	32*	-1	0	-6	0
COc1cccc(/C=N\NC(=O)c2cc(OCC(F)(F)F)ccc2OCC(F)(F)F)c1	-4	31*	-4	-4	-1
COc1ccc2c(Sc3ccccc3)c(C(=O)NCCc3ccc(Cl)cc3)[nH]c2c1	x	x	x	x	-2
COc1ccc(CNc2nc3ccccc3n2CCN2CCCCC2)c(OC)c1	0	-20	-6	-44	7
CCc1ccc(N=C2NC(=O)/C(=C/c3cc(OC)c(OC)c(OC)c3)S2)cc1	-8	-7	1	-9	1
COc1ccc([C@H]2[C@H](C(=O)C(C)(C)C)N3N=Cc4ccccc4C3[C@]23N=C(c2ccccc2)OC3=O)cc1OC (some centres not stated)	24	-1	7	58*	1
O=C(NC1CC2CCCC(C1)N2Cc1cccs1)c1ccc([N+](=O)[O-])cc1 (configuration not stated)	57*	-21	x	x	1
Nc1cc(=O)nc(SCC(=O)N2CCN(c3ccccc3)CC2)n1-c1ccccc1	6	-2	0	-9	13
O=C(Nc1cccs1)Nc1cc(C(F)(F)F)ccc1Cl	x	-18	x	x	0
Cn1ncc(C(=O)N2CCN(c3ccc(F)cc3)CC2)c1C1CCN(C(=O)OC(C)(C)C)CC1	x	-7	x	x	-2
CC1CCc2c(sc(NC(=S)NC(=O)c3ccccc3)c2C#N)C1 (configuration not stated)	37*	7	-2	-1	-1
COc1cc(NC(=O)c2cc3nc(-c4ccc(C)cc4)cc(C(F)(F)F)n3n2)cc(OC)c1OC	x	3	x	x	-1
O=C1N[C@@H](Cc2ccccc2)[C@@H](c2ccco2)O1	32*	14	-1	2	-1
Cc1ccc(-c2cnc(C3CC3)o2)cc1S(=O)(=O)Nc1ccc(F)cc1Cl	x	5	x	x	-2
SMILES	D2 antag	D2 PAM-1	D2 ag-1	D2 PAM-2	D2 ag-2
Cc1cc(=O)[nH]c(-n2nc(C)cc2C)n1	44*	-3	-1	0	1
O=C(NC1CC2CCCC(C1)N2Cc1ccc(F)cc1)c1ccc(F)cc1 (configuration not stated)	75*	-22	-9	-75	1
Cc1ccc(OCCNC(=O)CCNS(=O)(=O)c2ccc(C)cc2)cc1	30*	6	-6	-19	0
O=C(NCCc1ccccc1)c1ccc2c(c1)N(Cc1ccccc1)C(=O)c1ccccc1S2=O (configuration not stated)	x	-5	x	x	x
COc1ccc(C(=S)N2CCOCC2)cc1OC(=O)c1ccc([N+](=O)[O-])cc1	-10	16	8	14	1
CCCCC[n+]1ccn(-c2nc3ccccc3nc2[N-]S(=O)(=O)c2ccc(C)cc2)c1	38*	-2	-2	-10	0
CC(C)C(=O)NNC(=O)CN1CCN(c2nc(-c3ccccc3)cs2)CC1	-1	3	-3	-2	2
COc1cccc(CN2CCCN(Cc3ccc(F)cc3)S2(=O)=O)c1	x	6	x	x	0
Cc1cc2nc(C3CCCN(C(=S)Nc4ccccc4)C3)[nH]c2cc1C (configuration not stated)	31*	7	0	-8	-1
CCCCN(CC)CCNC(=O)c1cc2c(=O)n(CC)c3ccccc3c2s1	36*	8	-2	-19	-3
Cc1cccc(NC(=S)NC(NC(=O)c2ccco2)C(Cl)(Cl)Cl)c1 (configuration not stated)	30*	-24	0	-29	1
CCc1cccc(NC(=O)CN2C(=O)COc3ccc(S(=O)(=O)Nc4ccccc4)cc32)c1	x	-3	x	x	x
COc1ccc(CCNC(=O)COC(=O)CCC(=O)c2cccs2)cc1OC	x	x	2	-6	x
CS(=O)(=O)N(CC(=O)Nc1cccc([N+](=O)[O-])c1)c1ccccc1F	44*	5	-6	-5	-1
CCOc1ccc(NC(=O)Cn2cc(C(=O)c3ccc(OCC)cc3)c(=O)c3cc4c(cc32)OCCO4)cc1	x	0	x	x	1
N#CCOC(=O)C1CCN(S(=O)(=O)c2ccc3c(c2)OCCO3)CC1	5	34*	-1	1	1
O=C(C1CCCO1)N1CCN(C(=S)Nc2ccc(F)cc2)CC1 (configuration not stated)	41*	1	2	-4	1
CC1(C)CC(=O)c2sc(NS(=O)(=O)Cc3ccccc3)nc2C1	6	34*	-1	2	0
CCCc1nc2ccc(NC(=O)c3ccco3)cc2c(=O)n1Cc1ccc(Cl)cc1	0	45*	-3	-6	0
O=C(Cn1cnc2onc(-c3ccc(F)cc3)c2c1=O)N1CCN(c2ccc(F)cc2)CC1	x	4	x	x	0
CN1CCN(CCCNC(=O)CN2C(=O)COc3ccccc32)CC1	-7	-2	-7	0	0
CCc1ccc(C(=O)c2cn(CC(=O)Nc3ccc(F)cc3)c3ccc(OC)cc3c2=O)cc1	x	-15	x	x	1
COC(=O)c1ccc(NC(=O)CSc2nnnn2C2CCCCC2)cc1	42*	-1	7	-9	0
COc1ccccc1N1CCN(CCc2n[nH]c(=S)n2-c2ccccc2)CC1	52*	-22	2	-21	0
O=C(c1ccccc1)c1ccc2c(c1)OCCOCCOCCOCCO2	50*	10	-3	-7	-2
